Assay outcomes from PubChem.
Hits are enriched below; roughly 8.7% of the tested compounds scored in any of these assays.
VACV mCherry inh: vaccinia inhibition (mCherry reporter) | Vaccinia virus mCherry reporter infection, fluorescence | 0.63% of 310,000 active | AID 720579 | Potency, µM (highest dose often 36.5 µM), for the others: at the highest dose activity change, negative = inhibition, usual class: inhibitors; calls by dose curve; tested in A549 cells; further: nearly all actives have a fitted effect of over 35% in size
AMA1 RON2 block: AMA1-RON2 (P. falciparum) interaction inhibition | AlphaScreen AMA1-biotinylated RON2 peptide binding | Potency, µM (titrated, usually from 58.2 µM), without a hit: at the top dose activity change, negative = inhibition, most hits filed as inhibitors | 0.2% of 360,000 active;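 further: 0% = vehicle wells and -100% = peptide control; nearly all actives have a fitted effect of over 45% in size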
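AMA1 (3D7) with his tag at 25 nM final met compounds first, then biotinylated RON2 peptide at 25 nM; detection used donor plus acceptor beads, 10 µg/mL apiece, read by AlphaScreen after 30 min at room temperature.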
Pf growth 48h: inhibits P. falciparum growth in the first generation, 48 h; Potency, µM (top dose mostly 28.7 µM), without a hit: at the highest dose activity change, negative = inhibition, hits mostly inhibitors; AID 504832; 5.9% of 310,000 active; P. falciparum luciferase growth in erythrocytes, 48 h
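Luminescence readout; reporter = integrated firefly luciferase in P. falciparum. RBC culture at 2% hematocrit, 0.1% parasitemia final, 37 C/5% CO2; decreased signal taken as growth inhibition.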
Pf growth 96h: inhibits malaria parasite growth, 96 h; Potency, µM (doses to about 28.7 µM), for inactives: at the top dose activity change, negative = inhibition, usual class: inhibitors; P. falciparum luciferase reporter growth, 96 h; 6.9% of 320,000 active; AID 504834
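Delayed-death screen, second-generation endpoint: infected erythrocytes, 2% hematocrit, 0.05% parasitemia final; 96 hours at 37 C, 5% CO2; luciferase detection reagent; luminescence decrease equals reduced growth.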
VACV Venus inh: vaccinia inhibition (Venus reporter); 0.46% of 330,000 active; Vaccinia virus Venus reporter expression, fluorescence; Potency, µM (doses to about 36.5 µM), for the others: top-dose activity change, negative = inhibition, hits mostly inhibitors; calls by dose curve; tested in A549 cells; further: nearly all actives have a fitted effect of over 30% in size
Active calls of the source: *; i = inactive; ? = inconclusive; nt = no result given; [ ] = remark or other dose. Unless noted, the call rests on the fitted dose curve; in most records, active means well fitted curve in the direction sought with a large enough effect; inconclusive means small, poorly fitted or top-dose-only effect, or another doubt; inactive means no such curve, though single readings can be large; an effect the other way counts as inactive or inconclusive. Unless noted, on the % scale 0 is the no-effect control and ±100 the full control effect; potency means the concentration at half of the fitted maximal effect.

SMILES | VACV mCherry inh | AMA1 RON2 block | Pf growth 48h | Pf growth 96h | VACV Venus inh
COCCCNc1ncnc2sc(C(=O)N3CCOCC3)c(C)c12 | -16% | nt | nt | nt | -4%
O=C(N/N=C/c1c(O)ccc2ccccc12)c1ccc(Br)o1 | 2.8µM* | 6% | ? | 3% | ?
Cc1ccc(S(=O)(=O)N2CCC(C(=O)Nc3ccccc3N3CCCCC3)CC2)cc1C | -9% | 9% | ? | ? | -7%
Cc1ccc2nc(N(CCCN(C)C)C(=O)c3cc4ccccc4oc3=O)sc2c1 | -13% | 8% | ? | 10µM* | -4%
Cc1ccc(Nc2nc3nonc3nc2Nc2cccc(C(F)(F)F)c2)cc1Cl | 3.5µM* | nt | nt | nt | 3.5µM*
O=C(O)c1cccc(N2C(=O)C3CC=CCC3C2=O)c1 (stereo not given) | i | -7% | 2% | i | 0%
CCOC(=O)CN(C(=O)COc1nc(-c2ccccc2)cc(C)c1C#N)c1ccccc1C | nt | 1% | 13µM* | ? | nt
S=c1[nH]nc(-c2cccs2)n1/N=C/c1cn(-c2ccccc2)nc1-c1cccs1 | -7% | 36% | 60% | 56% | -13%
Cc1ccc([N+](=O)[O-])cc1N=C(c1cccc(Br)c1)N1CCOCC1 | -16% | ? | ? | 13µM* | -9%
O=C(NCc1cccnc1)c1cnn(-c2ncc3c(n2)-c2ccccc2CCC3)c1C1CC1 | -16% | nt | nt | nt | -9%
c1ccc2cc(CSCc3nc4ccccc4[nH]3)ccc2c1 | -34% | -8% | 13µM* | ? | -23%
CC1=NN(C(N)=S)C(=O)C1N=Nc1c(C)cc(C)cc1C (stereo not given) | -11% | -3% | nt | 4.1µM* | 7%
CN1CCN(c2nc(N(C)C)oc(=O)c2C#N)CC1 | nt | -12% | -13% | 0.0037µM* | nt
COc1cc(C2SCC(=O)N2c2nnc(C34CC5CC(CC(C5)C3)C4)s2)cc(OC)c1OC (stereo not given) | i | 6% | 15µM* | 0% | -5%
O=C1CSC(c2cccc(O)c2)N1Cc1ccccc1 (stereo not given) | nt | 0% | -1% | 0% | nt
O=C(Nc1ccc(Cc2ccncc2)cc1)C1CCC(N2C(=O)C3C4C=CC(C4)C3C2=O)CC1 (stereo not given) | ? | 15% | nt | 12µM* | 38%
CC1=CC(C)(C)Nc2ccc(Cc3ccc4c(c3)C(C)=CC(C)(C)N4)cc21 | -15% | 16µM* | ? | ? | -20%
Cc1ccc(-c2csc3ncnc(N4CCN(S(=O)(=O)c5cccs5)CC4)c23)cc1 | -3% | 6% | 6.6µM* | ? | -15%
O=C(CC12CC3CC(CC(C3)C1)C2)NC(=S)NCc1ccco1 | nt | 5% | 13µM* | ? | nt
COc1cc(OC)c(OC)cc1/C=C/C(=O)c1ccc(NS(=O)(=O)c2ccc(C)cc2)cc1 | ? | 11% | 9.3µM* | 13µM* | -29%
O=C(C1CCCN(Cc2cc(Br)ccc2O)C1)N1CCCCC1 (stereo not given) | -6% | 20% | 8.3µM* | ? | -6%
COc1ccc(C(c2nnnn2CS(=O)(=O)c2ccc(C)cc2)N2CCN(c3ncccn3)CC2)cc1 (stereo not given) | -8% | -8% | 9.3µM* | ? | -15%
O=C(N/N=C/c1ccc(O)c([N+](=O)[O-])c1)C1CC1(c1ccccc1)c1ccccc1 (stereo not given) | -10% | -12% | ? | 336% | -13%
COc1ccc(-c2nsc(NC(=O)c3cccc(OC)c3)n2)cc1 | 4% | nt | nt | nt | -1%
Cc1cccn2c(=O)c(/C=C(\C#N)C(=O)NC3CCS(=O)(=O)C3)c(N3CCC(C(N)=O)CC3)nc12 (stereo not given) | -4% | -10% | -23% | -1% | 2%
SMILES | VACV mCherry inh | AMA1 RON2 block | Pf growth 48h | Pf growth 96h | VACV Venus inh
O=C(/C=C(\O)c1ccccc1)c1ccccc1O | -12% | nt | nt | nt | -16%
Nc1c(C(=O)NCCCc2ccccc2)c2nc3ccccc3nc2n1Cc1cccs1 | nt | 97% | 12µM* | nt | nt
Cc1cc(C)c2c(CC(=O)Nc3ccc(S(=O)(=O)Nc4ncccn4)cc3)coc2c1 | -10% | nt | nt | nt | -8%
Cc1ccc(C(=O)O)cc1S(=O)(=O)N1CCOCC1 | -8% | 5% | 2% | 8.3µM* | -1%
Cc1ccc(-c2csc3ncnc(Sc4nnnn4C4CC4)c23)cc1 | -24% | nt | nt | nt | -28%
CCOC(=O)c1cc(OC(=O)c2cc(OC)c(OC)c(OC)c2)n(-c2ccccc2)n1 | -3% | nt | nt | nt | -3%
O=C(NCCCn1ccnc1)c1cc(-c2ccncc2)nc2ccccc12 | 0% | -17% | -21% | -3% | 0%
COc1ccc(C(C(=O)Nc2ccc(F)cc2)N(C(=O)Cn2nnc3ccccc32)C2CC2)cc1 (stereo not given) | -2% | -2% | 5.9µM* | ? | -21%
CCN(CC)C(=O)C1CCC(CNS(=O)(=O)c2cccc3cccnc23)CC1 (stereo not given) | i | -8% | -2% | 15µM* | 1%
Cc1cccc(N(C(=O)Cn2nnc3ccccc32)C(C(=O)NC(C)(C)C)c2ccsc2)c1C (stereo not given) | -15% | -6% | ? | ? | -11%
C=C(C)CSc1nc2sc3c(c2c(=O)n1-c1ccccc1)CCC(C)C3 (stereo not given) | -25% | nt | nt | nt | -14%
Nc1ccc(N=Nc2ccc(N)cc2)cc1 | nt | -10% | 331% | 343% | nt
COc1cc(C(=O)NCC(c2cccnc2)N2CCN(c3ccccc3)CC2)cc(OC)c1OC (stereo not given) | 12% | -9% | 13µM* | ? | 6%
CCC(C(=O)Nc1ccccc1F)n1nc(C)c2c(C)n(-c3ccccc3)nc2c1=O (stereo not given) | nt | 0% | ? | 15µM* | nt
O=C(N/N=C\c1c(O)ccc2ccccc12)c1ccc(O)cc1 | nt | 126% | ? | 65% | nt
CCCCCc1cc(O)c2c(c1)OC(C)(C)C1CC=C(C)CC21 (stereo not given) | nt | nt | 2.4µM* | 3µM* | nt
COc1cc(-c2noc(C)c2C#CC2(N)CCCCC2)cc(OC)c1OC | -8% | -3% | ? | 1.9µM* | -17%
